Hits are enriched below; roughly 9% of the tested compounds scored in any of these assays.
JMJD2A Tudor inh: qHTS Assay for Inhibitors of JMJD2A-Tudor Domain | AlphaScreen JMJD2A-Tudor / H3K4me3 peptide binding | Potency, µM (highest dose often 114 µM), usual class: inhibitors | actives 4.4% (n = 390,000); note: nearly all actives have a fitted effect of over 50% in size
G9a inh: qHTS Assay for Inhibitors of Histone Lysine Methyltransferase G9a | G9a H3K9 monomethylation, AlphaScreen, 2 h | Potency, µM (highest dose often 102 µM), actives largely listed as inhibitors | Histone-lysine N-methyltransferase EHMT2 (Homo sapiens), Q96KQ7 | actives 8.8% (n = 350,000); note: nearly all actives have a fitted effect of over 75% in size
Target sequence (Q96KQ7 913-1193 limits assumed): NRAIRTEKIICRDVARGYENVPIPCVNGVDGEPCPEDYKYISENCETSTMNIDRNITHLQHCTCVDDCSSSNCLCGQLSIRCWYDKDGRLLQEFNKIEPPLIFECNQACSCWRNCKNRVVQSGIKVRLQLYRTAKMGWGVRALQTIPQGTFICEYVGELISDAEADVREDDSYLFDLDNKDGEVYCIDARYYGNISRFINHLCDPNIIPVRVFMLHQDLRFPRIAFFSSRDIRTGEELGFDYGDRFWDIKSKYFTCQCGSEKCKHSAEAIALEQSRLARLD
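Readings reflect AlphaScreen signal from monomethyl-H3K9 antibody detection. HMT at 20 nM; substrate b-H3K9 500 nM; cofactor SAM 20 uM; 2 h RT reaction; compounds tested as titrations in qHTS with 15 min preincubation.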
12-LOX inh: Primary qHTS assay for inhibitors of human arachidonate 12S-lipoxygenase (ALOX12): Round 2; purified 12hLO, xylenol orange hydroperoxide absorbance; Potency, µM (titrated, usually from 108 µM), actives largely listed as inhibitors; actives 1.1% (n = 580,000); AID 1671190, 2021
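Purified human 12hLO (150 nM final) in 25 mM Hepes, 0.01% Triton X-100, pH 7.0 was preincubated 15 min at room temperature with compound. Then 40 uM arachidonic acid was added, 30 min. Hydroperoxide was read by Fe-XO absorbance ratio 573/405 nm.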
BAZ2B block: qHTS Assay for Inhibitors of BAZ2B; Bromodomain adjacent to zinc finger domain protein 2B (Homo sapiens), Q9UIF8; AlphaScreen BAZ2B-H3K14Ac peptide displacement; Potency, µM (titrated, usually from 114 µM), hits mostly inhibitors; actives 4.4% (n = 360,000); note: nearly all actives have a fitted effect of over 60% in size
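Multi-concentration screen (max 110 uM) measuring displacement of acetylated histone H3 peptide from BAZ2B by AlphaScreen, using 50 nM protein, 50 nM peptide and 10 ug/mL streptavidin donor plus Ni-chelate acceptor beads.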
PLK1 PBD inh: qHTS for Inhibitors of PLK1-PDB (polo-like kinase 1 - polo-box domain): Primary Screen; Serine/threonine-protein kinase PLK1 (Homo sapiens), P53350; Plk1 PBD binding of FITC phosphopeptide, fluorescence polarization; Potency, µM, actives largely listed as inhibitors; actives 2.8% (n = 360,000); note: series mostly up to about 57 µM; nearly all actives have a fitted effect of over 65% in size
HP1b chromo inh: HTS for Inhibitors of HP1-beta Chromodomain Interactions with Methylated Histone Tails; AID 540317, 2011; actives 0.56% (n = 390,000); AlphaScreen HP1-beta / biotin-H3K9me3 peptide binding; Potency, µM (titrated, usually from 114 µM), hits mostly inhibitors; note: nearly all actives have a fitted effect of over 70% in size
Target sequence (P83916 whole entry, looked up): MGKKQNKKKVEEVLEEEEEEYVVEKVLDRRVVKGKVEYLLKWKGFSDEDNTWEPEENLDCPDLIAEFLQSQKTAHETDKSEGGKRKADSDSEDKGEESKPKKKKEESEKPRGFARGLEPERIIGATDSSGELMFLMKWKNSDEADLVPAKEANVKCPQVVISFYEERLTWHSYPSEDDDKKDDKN
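AlphaScreen: HP1-beta (50 nM) preformed 30 min with biotin-H3(1-18)K9me3 peptide (50 nM) in PBS pH 7.4, 0.01% Tween-20. Compound added for 30 min at RT, then streptavidin donor/nickel chelate acceptor beads (10 ug/mL) for 30 min.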
A number is an active result; n = inactive; u = inconclusive; x = not tested or not shown; ! = not active in a repeat; [ ] = dose if it differs, or a comment. Calls come from the whole dose curve; as a rule, active = well fitted curve in the direction sought with a large enough effect; inconclusive = small, poorly fitted or top-dose-only effect, or another doubt; inactive = no such curve, though single readings can be large; an effect the other way counts as inactive or inconclusive.

SMILES	JMJD2A Tudor inh	G9a inh	12-LOX inh	BAZ2B block	PLK1 PBD inh	HP1b chromo inh
COc1cccc(-c2n[nH]c3c2CCC3)c1	n	n	n	n	n	n
CCN1CCN(c2nc3ccccc3nc2C(C#N)S(=O)(=O)c2ccc(Cl)cc2)CC1 (centres undefined)	x	x	45µM	x	x	x
N#Cc1ccsc1NC(=O)COc1ccc(-c2nnco2)cc1	n	40µM	n	n	n	n
O=[N+]([O-])c1ccc(N2CCN(S(=O)(=O)c3ccccc3)CC2)c2ncccc12	x	x	n	x	x	x
O=c1[nH]c(SCc2n[nH]c(=S)n2-c2ccccc2)nc2sc3c(c12)CCC3	56.2µM	2µM	u	n	n	n
COC(=O)COc1ccc(S(=O)(=O)NCc2ccccn2)cc1	n	x	n	n	n	n
Cc1cc(C(=O)N2CCCC3(CCNCC3)CC2)c2cnn(C(C)C)c2n1	x	x	20µM	x	x	x
O=C(CSc1nnc(-c2ccc(F)cc2)o1)N1CCCc2ccccc21	n	10µM	n	n	x	n
Cc1cccc(N2CCN(C(=O)NCc3ccc(F)cc3)CC2)c1C	u	n	n	n	30µM	n
Cc1c(CN2CCCC(COc3ccccc3C(=O)N3CCCCC3)C2)cnn1C (centres undefined)	x	x	n	x	x	x
COc1cc(C2CC(=O)c3c([nH]c(C(=O)OC4CCCCC4)c3C)C2)cc(OC)c1OC (centres undefined)	n	n	n	n	x	n
O=C1N/C(=N\c2ccccn2)SC1Cc1ccc(Cl)cc1 (centres undefined)	25µM	u	u	n	n	n
Cc1nc2ccc(Cl)cc2nc(C)/c1=N\O	n	28µM	n	n	n	n
O=C1/C(=C\c2ccc(Br)o2)SC(=Nc2ccccc2)N1c1ccccc1	25µM	40µM	n	8.9µM	n	n
Cc1cc(-c2nnc(CSc3nnc(NC(=O)c4ccc(C(C)(C)C)cc4)s3)o2)ccc1[N+](=O)[O-]	n	n	n	n	n	n
FC(F)(F)c1ccccc1-c1cncnc1Nc1ccccc1	x	x	25µM	x	x	x
Cc1ccc(OCC(=O)OC2=C(C(=O)c3ccccc3)N(C)S(=O)(=O)c3ccccc32)cc1	u	20µM	u	n	x	n
Fc1ccccc1-n1cc(-c2ccccc2)[nH]c1=S	u	3.5µM	u	u	n	n
O=C(NC(=S)Nc1ccc(Cc2ccncc2)cc1)c1ccccc1	n	u	u	u	n	u
NS(=O)(=O)c1ccc(Nc2nc(-c3cccc([N+](=O)[O-])c3)cs2)cc1	n	40µM	n	n	n	n
CNC(=S)NNC(=O)c1cn(C)nc1C	n	40µM	n	n	n	n
COc1cccc(NS(=O)(=O)c2ccc3c(c2)CCC(=O)N3)c1	n	x	x	x	x	x
CCN(CC(=O)Nc1c(F)cccc1F)C(=O)/C=C/c1ccc2ccccc2n1	3.5µM	7.1µM	32µM	8.9µM	13µM	n
O=C(C1CCCN(Cc2cc(Br)ccc2O)C1)N1CCCCC1 (centres undefined)	7.9µM	25µM	n	50µM	n	n
O=C(CN1C(=O)c2ccccc2C1=O)c1ccc(F)cc1	n	n[2.33 µM]	n	n	n	n
CC(C)(C)N1CSC(=S)N(Cc2ccccc2)C1	n	u	n	n	u	n
Cc1nc2c(ccc3nc(NC(=O)C4CC4)sc32)s1	n	n	n	n	n	n
COc1cc(C(C[N+](=O)[O-])c2c(C)cc3ccccn23)ccc1O (centres undefined)	u	32µM	u	28µM	n	u
CCCCCCCCCCCCCCCC(=O)NCC(COP(=O)([O-])OCC[N+](C)(C)C)OCC (centres undefined)	x	n[12.7 µM]	x	x	x	x
